# Source: PubChem BioAssay
# Hits are enriched below; roughly 13% of the tested compounds scored in any of these assays.
# USP17 inh = blocks human USP17 ubiquitin-rhodamine cleavage; purified USP17, Ub-rhodamine cleavage fluorescence, 3 h; inhibition, % at 50 µM; 47,000 compounds, 6.5% hits
# USP8 inh = blocks human USP8 ubiquitin-rhodamine cleavage; P40818; purified USP8, Ub-rhodamine cleavage fluorescence, 30 min; inhibition, % at 20 µM; 47,000 compounds, 4.2% hits; AID 1645853
# USP30 block = human USP30 deubiquitinase inhibition; Q70CQ3; purified USP30, Ub-rhodamine cleavage fluorescence; inhibition, % at 25 µM; 47,000 compounds, 5.3% hits
# USP28 block = human USP28 deubiquitinase inhibition | Q96RU2 | purified USP28, Ub-rhodamine cleavage fluorescence, 30 min | inhibition, % at 25 µM | 47,000 compounds, 3% hits | AID 1645857
# Target sequence (Q96RU2 whole entry, looked up): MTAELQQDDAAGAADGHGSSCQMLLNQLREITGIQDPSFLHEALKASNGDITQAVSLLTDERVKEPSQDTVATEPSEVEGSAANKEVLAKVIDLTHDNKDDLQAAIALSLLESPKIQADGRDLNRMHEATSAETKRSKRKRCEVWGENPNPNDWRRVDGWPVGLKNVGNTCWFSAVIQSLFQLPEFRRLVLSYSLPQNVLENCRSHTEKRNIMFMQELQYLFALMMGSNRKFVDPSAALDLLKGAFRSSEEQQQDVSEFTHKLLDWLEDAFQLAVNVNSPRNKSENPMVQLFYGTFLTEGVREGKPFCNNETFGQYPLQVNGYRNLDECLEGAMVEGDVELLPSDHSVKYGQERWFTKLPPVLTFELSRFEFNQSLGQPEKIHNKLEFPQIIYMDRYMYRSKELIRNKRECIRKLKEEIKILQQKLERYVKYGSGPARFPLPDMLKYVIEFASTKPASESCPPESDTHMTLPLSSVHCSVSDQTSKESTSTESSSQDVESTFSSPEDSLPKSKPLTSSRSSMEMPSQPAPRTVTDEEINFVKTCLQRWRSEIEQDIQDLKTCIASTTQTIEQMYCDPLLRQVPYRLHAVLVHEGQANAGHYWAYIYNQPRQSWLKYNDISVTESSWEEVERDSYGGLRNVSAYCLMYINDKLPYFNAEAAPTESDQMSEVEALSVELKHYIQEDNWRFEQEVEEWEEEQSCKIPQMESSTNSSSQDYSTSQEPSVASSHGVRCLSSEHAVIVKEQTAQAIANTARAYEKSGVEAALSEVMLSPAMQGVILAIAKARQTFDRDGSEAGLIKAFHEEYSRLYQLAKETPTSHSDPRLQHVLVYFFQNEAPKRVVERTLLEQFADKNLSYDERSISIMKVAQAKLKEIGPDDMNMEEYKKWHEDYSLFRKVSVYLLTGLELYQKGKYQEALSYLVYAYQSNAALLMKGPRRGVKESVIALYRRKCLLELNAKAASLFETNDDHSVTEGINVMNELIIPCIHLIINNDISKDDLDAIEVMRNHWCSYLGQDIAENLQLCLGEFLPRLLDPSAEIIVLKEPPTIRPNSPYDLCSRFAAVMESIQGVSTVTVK
# * hit, by the source's call; . = not tested or not shown. Rule as the data show it: active = inhibition above about 30%; inactive = the rest.
SMILES,USP17 inh,USP8 inh,USP30 block,USP28 block
COc1ccccc1-c1nc2c3c(ncn2n1)Oc1c(c(C)nn1-c1ccccc1)C3c1cccnc1 (configuration not stated),54.2*,-2.0,8.8,-4.2
Cc1cccc(-c2nc(C(N)=O)c3[nH]c(=O)n(-c4ccccc4)c3n2)c1,8.4,74.8*,-75.6,-24.5
CCOc1ccc2nc(SCc3cn4cc(Cl)ccc4n3)[nH]c2c1,9.5,22.6,21.2,40.8*
COc1cc(OC)c2c(c1)C(=O)C1=C(COC(C)(O)C1)C2=O (configuration not stated),81.8*,68.2*,-15.6,37.1*
CC1CCN(S(=O)(=O)c2ccc3c(c2)CCCC(=O)N3CC(=O)N2CCCC2)CC1,-5.6,-16.3,-76.4,-4.4
Cn1c(=O)c2c(nc(N3CCN(c4cccc(Cl)c4)CC3)n2CCSc2ncccn2)n(C)c1=O,1.5,9.6,11.7,1.9
Cc1cc(NC(=O)C(=O)NCC2CCN(C(C)C)CC2)no1,9.7,8.1,33.3*,2.3
CC(=O)c1ccc(NC(=O)C[n+]2cc(-c3ccc(Cl)cc3)n3c2CCC3)cc1,66.5*,-84.1,19.0,22.5
Cc1ccccc1OCC(=O)Nc1ccc(O)c(-c2nc3ccccc3o2)c1,-16.6,-21.2,15.5,13.9
Cc1ccc(CNC(=O)C2CC(=O)N(c3cccc(-c4noc(C5CCC5)n4)c3)C2)cc1 (configuration not stated),15.5,-3.9,3.3,2.7
O=C(c1cccc(Br)c1)N1CCc2cc3ccccc3nc21,8.9,17.3,17.0,11.7
Cc1scc2nc(C(=O)Nc3ccc4c(c3)OCO4)nc(N3CCOCC3)c12,23.0,20.0,18.6,32.2*
Cc1ccc(NC(=O)COC(=O)Cn2cnc3c2c(=O)n(C)c(=O)n3C)cc1F,-1.0,2.6,0.2,6.1
CCCn1cnc2cc(-c3noc(CNC(=O)c4cccs4)n3)ccc21,5.5,33.0*,23.2,9.2
CC(=O)c1ccc(NC(=O)CSc2nc3nc(C)ccc3o2)cc1,46.2*,-58.2,-16.0,-7.1
O=C(NC1CC1)c1ccc(C2Nc3ccccc3S(=O)(=O)N2)cc1 (configuration not stated),-1.3,0.2,4.2,-7.4
O=C(O)CC(c1ccc2c(c1)OCO2)N1Cc2ccccc2C1=O (configuration not stated),4.8,2.7,11.7,11.4
CCC(CC)CNC(=O)c1ncn2c1CN(CC1CC1)S(=O)(=O)c1ccccc1-2,1.2,4.6,6.1,1.5
O=C(Cn1cc(S(=O)(=O)Cc2ccccc2)c2ccccc21)Nc1ccccc1,21.7,33.5*,-134.9,-18.2
CN1CC[C@@H]2[C@H](C1)CN2S(=O)(=O)c1cccc(C(F)(F)F)c1,1.6,-0.2,26.2,2.8
O=C(CCn1c(=O)c2sccc2n(CC(=O)OCc2ccccc2)c1=O)NCc1ccc2c(c1)OCO2,29.7,61.4*,52.2*,15.7
COc1ccccc1NCC(=O)N1c2ccccc2NC(=O)C1(C)C,27.8,33.7*,-9.3,8.4
Cc1c(C)n(-c2ccccc2)c2ncn(CC(=O)NCc3ccccc3F)c(=O)c12,6.7,33.7*,22.0,13.7
COc1ccc(Cl)cc1C(=O)Nc1cc(C)cc(C)n1,46.1*,10.6,8.7,-14.6
CCOc1ccc(-n2c(Cc3cc(=O)[nH]c(=O)[nH]3)nnc2SCc2cccnc2)cc1,-7.2,-3.7,-5.4,-5.0
SMILES,USP17 inh,USP8 inh,USP30 block,USP28 block
COc1ccccc1CNC(=O)C1c2ccccc2C(=O)N1c1ccc(F)cc1 (configuration not stated),14.0,10.2,1.3,-0.1
COc1ccc(-n2c(SCC(=O)c3c[nH]c4ccccc34)nnc2-c2ccccc2)cc1OC,-7.6,-9.0,5.8,-6.4
Cc1cccc(-c2nc3n(CC(=O)Nc4ccc(Cl)cc4)c(C)cc(=O)n3n2)c1,68.2*,8.2,26.4,5.7
O=C(c1n[nH]c2c1CCC2)N1CCn2c(nnc2C2CC2)C1,8.7,3.2,16.8,19.0
Cc1c(OCC(=O)Nc2nc3ccccc3[nH]2)ccc2c3c(c(=O)oc12)CCC3,37.1*,8.3,51.6*,7.9
COc1ccc(CCNC(=O)COC(=O)c2ccc(N3CCCC3=O)cc2)cc1,83.7*,30.3*,81.3*,8.9
Cc1nn(C)c(C)c1S(=O)(=O)N1CCN(C(=O)Cc2ccc(F)cc2)CC1,5.6,8.1,16.6,9.8
CCn1ccc2c(cc(C(=O)Nc3cc(F)ccc3F)n2C)c1=O,.,-27.1,-9.8,70.0*
O=C(CCc1ccc(S(=O)(=O)N2CCOCC2)cc1)OCC(=O)c1ccc(-c2ccccc2)cc1,25.1,31.4*,31.1*,14.6
Cc1cccc(NC(=O)Cn2c(=O)n(-c3ccccc3)c3ncccc32)c1,-17.3,-1.2,-26.0,-6.6
O=C(Nc1ccc2c(c1)COC2=O)c1ccc(F)cc1,19.0,0.5,-2.0,0.0
CC(C)(C)c1cc(C(=O)Nc2ccc3c(c2)OCCO3)n(Cc2ccccc2)n1,10.7,3.8,10.7,16.8
COc1ccc(OC)c(NC(=O)CNC(c2ccccc2)c2ccccc2)c1,12.1,28.4,33.2*,17.5
Cc1cc(C)cc(N2C(N)=NC(N)=NC2c2ccccc2F)c1 (configuration not stated),17.4,26.3,36.9*,13.2
CC1(C)CCc2c(cc(OCC(=O)NCCC(=O)O)c3c4c(c(=O)oc23)CCC4)O1,15.4,17.2,2.0,6.0
Cc1noc(C)c1-c1ccc(S(=O)(=O)Nc2ccc(C#N)cc2)cc1,29.8,31.4*,26.7,19.6
O=C(Oc1coc(CSc2ncccn2)cc1=O)c1c(F)cccc1F,12.3,45.5*,21.6,19.5
O=C1N(Cc2ccc(F)cc2)CCN1c1ccc(C(F)(F)F)cn1,3.6,1.5,22.6,65.1*
O=C(Cc1ccccc1O)N1CCc2nc3ccccc3c(=O)n2CC1,-9.8,0.3,-10.8,-16.0
COc1ccc(C(C)=O)c(OC(=O)C2CCN(S(=O)(=O)c3ccc(C(C)C)cc3)CC2)c1,17.3,18.8,12.4,5.6
COc1ccc([N+](=O)[O-])cc1NS(=O)(=O)c1cc(C(=O)NCc2cccnc2)ccc1Cl,-21.2,-128.0,16.7,-0.1
O=C(Cn1c(=O)n(Cc2ccncc2)c(=O)c2ncccc21)Nc1cccc(F)c1,-2.0,9.3,1.2,4.1
CCNC(=O)N1CCc2c(cccc2-n2nnc(C(=O)N(C)Cc3ccco3)c2C)C1,-5.4,36.7*,-74.5,-5.0
NC(=O)COC(=O)c1cccnc1Nc1cccc(C(F)(F)F)c1,-13.2,-7.9,-44.1,16.5
O=C(COc1cccnc1[N+](=O)[O-])Nc1ccccc1C(F)(F)F,-7.6,-91.8,6.7,-13.9
COc1ccc(OCC(O)CNC(=O)Nc2ccc(F)cc2)cc1 (configuration not stated),4.1,1.1,29.5,16.6
O=C(c1cc2ccccc2oc1=O)N1CCCC(c2nnc(-c3ccccc3)o2)C1 (configuration not stated),-0.1,7.3,9.9,0.5
